A short description of assay [1]: glutamate transport activators, MN-1 cells, MN-1 cell line (AID 1612).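 Also: tested at 1 µM final; 0% = mean of DMSO vehicle wells on each plate; positive means more glutamate uptake than control and negative means less.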 The settings on record: MN-1 motor neuron cells, stronger effect = higher value.
A short description of assay [2]: 75Q-TubH aggregate inhibition, S. cerevisiae, yeast (AID 1616). The settings on record: S. cerevisiae 75Q-TubH polyglutamine aggregation suppression; stronger effect = higher value.
Assay [3] is described as follows: compounds altering circadian rhythm period length – cell-based, LOPAC library, luminescence reporter (AID 2774).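 Also: values are relative to mean of DMSO wells on each plate.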 The settings on record: circadian reporter cells, at 7 µM, actives lie on both sides.
The nature of assay [4]: compounds altering viability of human ES cells (AID 493140).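 Also: cells exposed to compounds for four days before counting.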 The settings on record: human embryonic stem cell survival screen; stronger effect = higher value.
Assay [5] can be described thus: P. berghei load reduction in hepatocytes – cell-based, HepG2, luciferase luminescence, HepG2 viability, primary screen (AID 624349; in the data active = parasite load remaining mostly below about 12%, no sharp cut-off; inactive = mostly above about 10%;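 also: 100% = mean of DMSO negative control wells on the same plate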). The settings on record: P. berghei liver stage in HepG2, luciferase luminescence, concentration not given here; parasite load remaining: stronger effect = lower value; viability: measured here: HepG2 viability without parasites.
For assay [6], the system named is Hepatitis C virus NS3 helicase. Description: blockers of NS3h binding to ssDNA – biochemical, fluorescence polarization, LOPAC1280 library, primary screen (AID 687035; in the data active = inhibition above about 37%). The settings on record: Purified HCV NS3 helicase, Cy5-dT15 ssDNA binding fluorescence polarization; stronger effect = higher value; concentration not given here.
Assay [7] can be described thus: compounds altering Cy5-DNA-NS3h complex signal – biochemical, LOPAC1280, artefact control for HCV NS3 helicase inhibitor project (AID 687037). The settings on record: Cy5-DNA-NS3h complex fluorescence interference counterscreen. On the technique in general: A counterscreen serves to expose hits that act by an unwanted route or on another target.
Assay [8] can be described thus: Wnt pathway potentiators raising nuclear beta-catenin – imaging, WNT3A-conditioned medium, mouse C2C12, NPC library, primary screen (AID 1117326; in the data active = nuclear beta-catenin stimulation mostly above about 4.2%, no sharp cut-off; inactive = mostly below about 10%). The note with it: stronger effect = higher value.
Assay [9] in a line: GFP-Q80 aggregate reduction, neuronal-like cells, cell-based, NGF-treated PC12, GFPQ80 (AID 1614).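 Also: lower means fewer inclusions and 0 means no inclusions at all.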 The settings on record: PC12 NGF-treated GFP-polyQ80 inclusion reduction.
Assay [10] is described as follows: signal quenchers or enhancers, Cy5 substrate/SSB – biochemical, NIH Clinical Collection, E. coli SSB, artefact control for HCV NS3 helicase inhibitor project (AID 743268). The settings on record: Cy5-oligo bound E. coli SSB, fluorescence interference.
The subject of assay [11] is Hepatitis C virus NS3 helicase. The assay can be described thus: blockers of NS3h binding to DNA – biochemical, fluorescence polarization, NIH Clinical Collection, primary screen (AID 743270). The settings on record: NS3 helicase binding to Cy5-dT15 DNA, stronger effect = higher value, concentration not given here. Background: Polarisation of emitted light reports the rotation of a fluorescent probe.

Assay [12] deals with Single-stranded DNA-binding protein (Escherichia coli (strain K12)) (UniProt P0AGE0). Description: SSB-ssDNA binding inhibitors – biochemical, fluorescence polarization, NIH Clinical Collection, counter-screen for HCV NS3 helicase inhibitor project (AID 743271; in the data active = inhibition above about 28%). The note with it: E. coli SSB-DNA binding, stronger effect = higher value, concentration not given here.
A short description of assay [13]: compounds distorting NS3 helicase fluorescence signal – biochemical, NIH Clinical Collection, artefact control for HCV NS3 helicase inhibitor project (AID 743272).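 Also: HCV NS3 helicase with a Cy5 labelled single stranded DNA probe.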 The note with it: fluorescence interference counterscreen, HCV NS3 helicase assay; stronger effect = lower value.
Assay [14] has as its system Neuropilin-2 / VEGF-C interaction (human). Description: small molecules blocking Neuropilin-2/VEGF-C interaction – biochemical, microplate binding format, z-score (AID 743281). The note with it: microplate NRP2/VEGF-C binding assay; stronger effect = lower value.

SMILES strings stand for the structures. Several values for one entry are separate records, joined by “and”; a condition that tells them apart may be missing. Equal entries are not always repeated. Some compounds were tested as several samples or in several runs, with calls that do not always agree. Activity calls are given as the source filed them. Unless noted, no rule for the calls is given here.

Here are results for ten molecules from PubChem BioAssay.

With `CCCC(C(=O)OCCN(CC)CC)(c1ccccc1)c1ccccc1`, the glutamate uptake change in [1] worked out at 0.18%. Besides, in [2], the aggregation suppression score is 1.25. The period change in [3] is -0.035 h (inactive). In assay [4], the survival is 3.58 (inactive). Further, in [5], the parasite load remaining is -0.02% (active) and 10.3% (inactive) and 0.005% (inactive); the viability was 85.1% and 64.2% and 90.3%. For the same molecule, in [6], the inhibition is -6% (inactive). In assay [7], the fluorescence ratio (interference) was 0.9 (inactive). The nuclear beta-catenin stimulation in assay [8] (at 10 µM) is 0% (inactive). For the same molecule, the nuclear beta-catenin stimulation in assay [8] (stimulation, at 2 µM) was determined as 1.1%.

With `Cc1ccc(C(C)C)cc2c(C)ccc1-2`, in assay [1], the glutamate uptake change stood at 4.08%. This molecule also yielded an aggregation suppression score in [2] of -1.39. Also, the nuclear beta-catenin stimulation in assay [8] (at 10 µM) is -1.2% (inactive); in assay [8] (stimulation, at 2 µM) it was 0.2%.

On to `CN(C)CCCN1c2ccccc2Sc2ccc(C(F)(F)F)cc21`, for which the glutamate uptake change in assay [1] was determined as 10.7%. The aggregation suppression score in [2] is 1.05. Moreover, the period change in assay [3] was -0.13 h (inactive). Further, in [4], the survival is 5.42 (inactive). In assay [6], the inhibition is -5% (inactive). For the same molecule, the fluorescence ratio (interference) in [7] is 1 (inactive). Also, the nuclear beta-catenin stimulation in assay [8] (at 10 µM) was 41.9% (active); in assay [8] (stimulation, at 2 µM), 3.5%.

Turning to `CC1=CC(=O)c2ccccc2C1=O`, the glutamate uptake change in assay [1] was -13.7%. In assay [2], this molecule came in with an aggregation suppression score of 0.00728. Besides, the survival in [4] was 2.42 (inactive). Further, the nuclear beta-catenin stimulation is 25% (inactive) in assay [8] (at 10 µM) and 0.1% in assay [8] (stimulation, at 2 µM).

Consider `OC[C@H]1O[C@@H](O[C@@H]2[C@@H](CO)O[C@](O)(CO)[C@H]2O)[C@H](O)[C@@H](O)[C@H]1O`, for which the glutamate uptake change in assay [1] is 8.9%. In [9], this molecule yielded an inclusion score of 2. The aggregation suppression score in assay [2] is 0.924. The parasite load remaining in assay [5] is 106% (inactive) and 22.7% (inactive). The viability in [5] is 76.4% and 96.6%. The nuclear beta-catenin stimulation in assay [8] (at 10 µM) was 2.4% (inactive); in assay [8] (stimulation, at 2 µM) it was 1.6%.

Consider `Cc1nc2sccn2c(=O)c1CCN1CCC(=C(c2ccc(F)cc2)c2ccc(F)cc2)CC1`, for which the glutamate uptake change in assay [1] stood at 29.6%. The same molecule had an aggregation suppression score in assay [2] of 1.39. Besides, the period change in [3] was 0.08 h (inactive). In assay [5], the parasite load remaining was 16.8% (inactive) and the viability was determined as 91.8%. The inhibition in [6] was 0% (inactive). Besides, the fluorescence ratio (interference) in assay [7] is 0.9 (inactive). In addition, the nuclear beta-catenin stimulation in [8] (at 10 µM) was 13.4% (inactive). Further, in assay [8] (stimulation, at 2 µM), the nuclear beta-catenin stimulation turned out to be 4.3%.

On to `CC(CN(C)C)CN1c2ccccc2CCc2ccccc21` (stereo not drawn), for which the glutamate uptake change in assay [1] was determined as 14.6%. For the same molecule, the aggregation suppression score in [2] amounted to 1.32. In addition, in assay [3], the period change was -0.085 h (inactive). Also, in [4], the survival was 2.17 (inactive). Moreover, in assay [5], the parasite load remaining is 54.2% (inactive) and 101% (inactive) and 48.3% (inactive); the viability was 103% and 83.8% and 93.4%. In addition, the inhibition in assay [6] is -4% (inactive). For the same molecule, the fluorescence ratio (interference) in assay [7] is 1 (inactive). Further, in assay [8] (at 10 µM), the nuclear beta-catenin stimulation was -1.5% (inactive). For the same molecule, the nuclear beta-catenin stimulation in assay [8] (stimulation, at 2 µM) is -0.7%.

Consider `COC(=O)Nc1nc2ccc(Sc3ccccc3)cc2[nH]1`, for which the glutamate uptake change in [1] is -41.7%. In addition, in assay [2], the aggregation suppression score came to 0.129. Further, in [4], the survival was 0.833 (inactive). The nuclear beta-catenin stimulation in [8] (at 10 µM) was 56.8% (active); in assay [8] (stimulation, at 2 µM), 33.5%.

In the case of `Clc1ccccc1C(c1ccccc1)(c1ccccc1)n1ccnc1`, in assay [1], the glutamate uptake change is -22.9%. The aggregation suppression score in [2] was 0.0931. For the same molecule, the period change in [3] was 0.01 h (inactive). Moreover, the survival in assay [4] is 29.8 (inactive). Moreover, the inhibition in assay [6] is -2% (inactive); in assay [11], 5.94% (inactive); in assay [12] it was 6.83% (inactive). Moreover, the fluorescence ratio (interference) in assay [7] is 1 (inactive). Also, the fluorescence ratio in assay [10] and in assay [13] was 0.9 (inactive) each time. Besides, the z-score in assay [14] is 0.266 (inactive). Further, the nuclear beta-catenin stimulation was 1.1% (inactive) in assay [8] (at 10 µM) and 1.7% in assay [8] (stimulation, at 2 µM).

With `CCN(CC)CCOC(=O)C(c1ccccc1)C1CCCCC1` (stereo not drawn), in [1], the glutamate uptake change is 1.54%. In addition, the aggregation suppression score in [2] was determined as 1.17. For the same molecule, the survival in [4] is 3.67 (inactive). Moreover, in assay [5], the parasite load remaining is 67.5% (inactive) and 28.1% (inactive). In [5], the viability was 92.4% and 69.7%. The nuclear beta-catenin stimulation in [8] (at 10 µM) was 5% (inactive); in [8] (stimulation, at 2 µM), 0.5%.

In general, viability refers to a read-out of living cells in per cent, often relative to untreated cells. Usually inhibition stands for the change of the read-out against control, counted positive when it falls.
